Neddylation inh = cullin neddylation inhibition; P61081+Q13564; TR-FRET cullin neddylation, biochemical; inhibition, % at 25 µM; 360,000 tested, 0.58% active; AID 651699; in the data active = inhibition above about 36%
GSIS activator = GLuc luminescence reporter in INS-1E cells, primary screen for activators of glucose-dependent secretion of insulin | activation, % at 16.6 µM | INS-1E GLuc reporter insulin secretion, 2-3 h | AID 743287 | 370,000 tested, 0.61% active;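 active = lowest replicate activation of at least 40%, so every replicate reaches that level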;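 note: 0% = median of neutral control wells and 100% = median of IBMX positive control wells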
Bfl-1 A1 inh = inhibitors of the anti-apoptotic protein A1, read as caspase activation; MEF A1-2A-BIM cells, Caspase-Glo 3/7 luminescence, 3 h; percent of clofoctol response, vehicle zero; caspase activation, % (no concentration beside the values); 330,000 tested, 0.066% active; AID 2462;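 active = over half of replicate activation scores above 10%, or exactly half above 10 with the replicate mean above 10; inconclusive = replicate mean below 10 yet half the replicates above 10; inactive = over half of replicates below 10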
dFosB act = activators of mouse delta FosB homodimer; AID 493131; 340,000 tested, 0.99% active; purified delta FosB, TAMRA-CDK5 oligo fluorescence polarization; percent of positive-control signal above neutral wells; P13346; activation, % at 25 µM;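 active = mean activation above about 17%, with every replicate also reaching it, limit read from the data, passing the limit was not always enough; inconclusive = only one of the two conditions met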
Target sequence (P13346 whole entry, looked up): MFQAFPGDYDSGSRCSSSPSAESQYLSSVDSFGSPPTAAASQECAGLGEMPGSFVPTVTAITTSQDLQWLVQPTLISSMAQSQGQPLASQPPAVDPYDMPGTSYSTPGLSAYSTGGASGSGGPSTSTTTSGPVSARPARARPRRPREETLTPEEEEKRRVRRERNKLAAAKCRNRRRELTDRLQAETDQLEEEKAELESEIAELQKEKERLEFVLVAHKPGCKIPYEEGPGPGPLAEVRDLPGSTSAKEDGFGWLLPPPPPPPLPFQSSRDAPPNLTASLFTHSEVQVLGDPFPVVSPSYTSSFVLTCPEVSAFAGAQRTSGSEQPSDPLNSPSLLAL
Vif imaging = HIV Vif inhibition. HEK293T cells, Vif self-association by quenched fluorescence, imaging, 24 h. inhibition, % at 7.49 µM. 340,000 tested, 0.35% active; in the data active = inhibition above about 50%, passing the limit was not always enough; inconclusive = no clear call, values can overlap the other calls; inactive = below about 31%
An asterisk follows results filed as active; ? = inconclusive; . = no result shown. Most compounds without a hit are left out; they make up all but 1.9% or so of the library.

SMILES	Neddylation inh	GSIS activator	Bfl-1 A1 inh	dFosB act	Vif imaging
Cc1ccc(S(=O)(=O)c2nc(-c3ccccc3Cl)oc2N(C)C)cc1	6	-11	-1	-13	-6
O=C(NCc1cc(Cl)cc(Cl)c1)c1ccc2nc([C@@H]3O[C@H](CO)[C@@H](O)[C@H]3O)[nH]c2c1	0	56*	.	.	3
CCNc1nc(NCC)nc(OCC(=O)O)n1	9	17	1	6	6
O=C(CCC(=O)Nc1ccc(F)cc1)N/N=C/c1ccccc1	-13	-19	-1	18*	2
O=C(O)c1cc(-c2ccco2)nc2ccccc12	.	13	1	1	.
CC1CCN(C(=O)CSc2nnc(-c3ccccc3F)o2)CC1	2	63*	-1	0	9
CCC(=O)Nc1ccc2c(c1)C(=O)N(C)C[C@@H](OC)[C@H](C)CN(Cc1ccccc1C(=O)O)[C@H](C)CO2	.	12	.	.	.
COc1ccc(/C=C/C(=O)OCC(=O)NC2CCS(=O)(=O)C2)cc1 (stereo unspecified)	-37	-6	.	3	13
CCN(c1ccccc1)S(=O)(=O)c1nnc(NC(=O)CC(C)C)s1	3	25	0	-3	-3
C[C@H]1CN([C@@H](C)CO)C(=O)CCCn2cc(nn2)CO[C@@H]1CN(C)Cc1cccc(C(=O)O)c1	.	29	.	.	.
CCCN1C[C@@H](C)[C@H](OC)CN(C)C(=O)c2ccc(NC(=O)C3CC3)cc2OC[C@@H]1C	.	2	.	.	.
CC(C)COC(=O)N1C[C@H](O)C[C@H]1C(=O)Nc1ccc(Cl)cc1	-8	120*	0	-5	-10
COc1ccc(OC)c(C2C3=C(COC3=O)Nc3cc4c(cc32)OCO4)c1 (stereo unspecified)	37	.	.	2	72*
Cc1ccc(-c2csc(N3CCN(c4cc5c(cc4Cl)nc(-c4ccncc4)n5CCN4CCCCC4)CC3)n2)cc1	.	-6	-2	22*	3
COc1ccc(NC(=O)Cn2c(=O)n(-c3ccc(CC(=O)NCc4ccco4)cc3)c(=O)c3ccccc32)cc1	-27	13	0	1	-3
CC(Oc1ccccc1)C(=O)N1CCN(c2ncccn2)CC1 (stereo unspecified)	-7	2	1	2	4
CC1(c2nnc(-c3ccc(Cl)cc3)o2)CC(c2ccncc2)=NO1 (stereo unspecified)	-22	-13	1	3	1
CCOC(=O)c1c(NC(C)=O)sc2c(OCC(O)CNC(C)(C)C)c(Br)ccc12 (stereo unspecified)	30	45*	0	-26	-13
Cc1ccc(C)c(OCC(=O)Nc2nonc2NC(=O)COc2cc(C)ccc2C)c1	-4	129*	3	14	-4
C[C@@H]1CN([C@H](C)CO)C(=O)c2cc(NC(=O)CCCN(C)C)ccc2O[C@H]1CN(C)S(=O)(=O)c1ccc(F)cc1	.	15	.	.	.
Cc1ccc(C(=O)N2CCN(c3ccc(N4CCOCC4)nn3)CC2)cc1	61*	15	0	-6	13
O=C(NNS(=O)(=O)c1ccccc1)c1cc2cc3ccccc3nc2s1	-14	.	1	-25	13
C=CCn1cnc2scc(-c3ccc(OC)cc3)c2c1=O	-1	61*	2	-2	17
O=C(CCc1nc2ccccc2c(=O)[nH]1)NNC(=O)c1cccc(Cl)c1	8	44*	0	2	1
COc1ccc2c(c1OC)C(=O)N1c3ccccc3SC21 (stereo unspecified)	17	115*	-5	-6	2
SMILES	Neddylation inh	GSIS activator	Bfl-1 A1 inh	dFosB act	Vif imaging
COC(=O)c1cc(C)ccc1OCc1ccc([N+](=O)[O-])cc1	-16	.	0	4	82*
C[C@@H]1CCCCO[C@@H](CN(C)C(=O)c2ccncc2)[C@@H](C)CN([C@@H](C)CO)C(=O)c2cc(NC(=O)c3ccccc3)ccc2O1	.	4	.	.	.
CCc1ccc(-c2c(C)sc(NC(=O)C3CCC3)c2C#N)cc1	-54	139*	0	-2	-7
CCn1cc(C(=O)NCCC(C)C)c(=O)c2cc(F)c(N3CCN(C)CC3)cc21	44*	0	-2	-13	-3
CCCCc1nnc2c(N(C)S(=O)(=O)c3ccccc3)nc3ccccc3n12	-10	44*	0	-7	-12
CO[C@H]1CN(C)C(=O)c2cc(NC(C)=O)ccc2OC[C@H](C)N(Cc2ccccc2F)C[C@@H]1C	.	-21	.	.	.
Nc1ccc2cc3[nH]c4cc(N)ccc4c3nc2c1	-455	.	.	67*	.
CCN1CCN(c2ccc(S(=O)(=O)N3CCCCC3)cc2NC(=O)/C=C/c2ccc([N+](=O)[O-])cc2)CC1	-30	-24	0	52*	-1
N=c1n(CCN2CCCCC2)c2ccccc2n1CC(=O)c1cccc([N+](=O)[O-])c1	-31	2	-1	21*	-6
COc1ccc(C#Cc2ccc3c(c2)[C@@H]2[C@@H](CCN2C(=O)c2ccccc2F)[C@H](CO)N3)cc1	.	5	.	.	.
C#CCOCCOCCOCCNc1nc(N2CCN(C(=O)[C@H](CCCCN)n3cc([C@@H](N)[C@H](C)CC)nn3)CC2)nc(N2CCN(C(=O)[C@H](CCCCN)n3cc([C@@H](N)CC(N)=O)nn3)CC2)n1	2	23	1	-2	-3
Cc1cccc(OCC(=O)Nc2ccc(NC(=O)c3ccco3)cc2)c1	13	75*	.	?	-35
C/C=C/c1cnc2c(c1)C(=O)N([C@@H](C)CO)C[C@@H](C)[C@H](CN(C)Cc1ccc3c(c1)OCO3)O2	.	6	.	.	.
Cc1cccc(NC(=O)CNC(=O)COc2ccc(-c3ccc(C#N)cc3)cc2)c1C	-3	67*	-2	?	-5
O=C(COC(=O)/C=C/c1cccc(F)c1)NC(=O)NCc1ccccc1	10	-5	0	3	12
COC(=O)c1ccc(OCC(O)CNC2CCCC2)cc1 (stereo unspecified)	5	-1	0	1	-2
CCN(CC)C(=O)Oc1ccc2oc(=O)cc(-c3cc4cccc(OC)c4o3)c2c1	48*	4	0	-9	-4
CCc1ccc2c(c1)cc(CN(Cc1ccco1)C(C)=O)c1nnnn12	0	52*	0	-1	-3
Cc1cc(=O)oc2cc(OCC(=O)Nc3nccs3)ccc12	18	2	0	-2	8
O=[N+]([O-])c1ccc(N/N=C/c2ccc(OCc3cccc4ccccc34)cc2)nc1	5	9	0	0	149*
C[N+](C)(C)CCN1C(=O)CSC1=O	2	10	1	2	55*
CN1CCN(c2ccc(NC(=O)c3ccc(-c4ccc(Br)cc4)o3)cc2)CC1	-17	-3	0	41*	-2
Cc1nn(-c2ccc(F)cc2)c(Cl)c1/C=N/NC(=O)c1ccc(O)cc1	-3	2	0	-13	-2

Screening results: PubChem BioAssay, several laboratories
